Rows were chosen to be rich in hits. Some 7.6% of all compounds tested hit in one or more screens of this group.
p53 reactivator: re-activators of mutant p53; H1299 p53-A138V BP100-luciferase reporter, luminescence, 24 h; Potency, µM (series often up to 92.2 µM), without a hit: top-dose activity change, positive = activation, most hits filed as activators; 320,000 tested, 0.063% active; note: potency is the fitted concentration of half-maximal effect; % of control where 0% means no effect; nearly all actives have a fitted effect of over 45% in size
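p53-null H1299 cells stably carrying temperature-sensitive p53-A138V and a BP100-luciferase reporter were pinned with compounds (4-point, 1:5 series) and held 24 hrs at 37 deg C. Luminescence was read 10 min after detection reagent.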
Giardia killer: Giardia lamblia killing; Giardia lamblia trophozoite viability; activity change, % at 7.66 µM, hits read low; 340,000 tested, 0.15% active; in the data active = activity change below about -80%; inconclusive = between about -30% and that limit;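 note: parasites exposed to compound for two days anaerobically before the ATP read; % is set by controls: 0 for no effect and ±100 for the full control effect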
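ATP-content bioluminescence gauges trophozoite survival. Cells (100/well) receive compound and incubate anaerobically for 48 hrs at 37 deg C; detection reagent follows for 15-30 min at room temperature.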
Gal4-VP16 FLuc: counter-screen for ROR gamma inhibitors: Gal4-VP16 reporter | Drosophila S2 Gal4-VP16 UAS-luciferase, luminescence, 20 h | Potency, µM (doses to about 53.6 µM), for the others: at the highest dose activity, negative = inhibition, hits mostly inhibitors | 310,000 tested, 3.5% active | AID 2546;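 note: Gal4-VP16 expression switched on by copper sulfate through the metallothionein promoter; potency is the fitted concentration of half-maximal effect; % is set by controls: 0 for no effect and ±100 for the full control effect; nearly all actives have a fitted effect of over 50% in size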
BRCA1 expr up: increases BRCA1 expression; MCF7-BRCA1-FFLuc reporter, luminescence, 48 h; response scale: scaled: vehicle 0%, 10 µM genistein 100%; Potency, µM (doses to about 46.1 µM), for the others: top-dose activation, actives largely listed as activators; 380,000 tested, 1.1% active; note: potency is the fitted concentration of half-maximal effect; nearly all actives have a fitted effect of over 80% in size
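Cells: MCF7-BRCA1-FFLuc, 2000/well. Exposure: 48 h, 37 °C, 5% CO2. Read: luminescence, 15 min post-substrate. Controls: genistein 10 microM (maximal activation), DMSO (neutral).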
ELG1 repair inh: blocks ELG1-dependent DNA repair in HEK293T cells. HEK293T ELG1-luciferase reporter, luminescence, 16 h; DNA damage induced by 5-fluorouridine. Potency, µM (titrated, usually from 46.1 µM), for the others: top-dose activity change, negative = inhibition, actives largely listed as inhibitors. 330,000 tested, 2.3% active. AID 504467; note: potency is the fitted concentration of half-maximal effect; % is set by controls: 0 for no effect and ±100 for the full control effect; nearly all actives have a fitted effect of over 55% in size
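Luminescence from the luciferase reporter, measured 30 min after ONE-Glo reagent at room temperature, was the read-out. Beforehand, 2,000 cells per well were exposed for 16 hr at 37 °C to 5-fluorouridine together with compound or vehicle.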
RORgamma inh: inhibitors of mouse ROR gamma transcriptional activity; Drosophila S2 Gal4-RORgamma UAS-luciferase reporter, 20 h; Potency, µM (highest dose often 53.6 µM), for inactives: at the highest dose activity change, negative = inhibition, most hits filed as inhibitors; AID 2551; 310,000 tested, 5.4% active; note: potency is the fitted concentration of half-maximal effect; % is set by controls: 0 for no effect and ±100 for the full control effect; nearly all actives have a fitted effect of over 60% in size
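A Gal4/UAS one-hybrid system in insect cells: metallothionein-promoter Gal4–ROR gamma fusion plus Photinus luciferase reporter. Copper sulfate 700 uM final, 20 hr ambient incubation, luminescent detection after 10 min with reagent.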
ELG1 FLuc counter: luciferase inhibition in cell-free luciferin readout for ELG1 hits; shares compounds with ELG1 repair inh; cell-free firefly luciferase luminescence counter-screen, ViewLux; Potency, µM (series often up to 46.1 µM), inactives show at the highest dose activity change, negative = inhibition, usual class: inhibitors; 350 tested, 3% active; AID 624247; note: potency is the fitted concentration of half-maximal effect; % is set by controls: 0 for no effect and ±100 for the full control effect
ELG1 Luc conf: inhibits ELG1-dependent DNA repair in HEK293T cells, confirmed; AID 624248; HEK293T ELG1-luciferase levels, luminescence; cells co-treated with 5-fluorouridine; 670 tested, 68% active; Potency, µM (top dose mostly 46.1 µM), for inactives: at the highest dose activity change, negative = inhibition, usual class: inhibitors; shares compounds with ELG1 repair inh; note: potency is the fitted concentration of half-maximal effect; % is set by controls: 0 for no effect and ±100 for the full control effect; nearly all actives have a fitted effect of over 55% in size
Target sequence (Q96QE3 whole entry, looked up): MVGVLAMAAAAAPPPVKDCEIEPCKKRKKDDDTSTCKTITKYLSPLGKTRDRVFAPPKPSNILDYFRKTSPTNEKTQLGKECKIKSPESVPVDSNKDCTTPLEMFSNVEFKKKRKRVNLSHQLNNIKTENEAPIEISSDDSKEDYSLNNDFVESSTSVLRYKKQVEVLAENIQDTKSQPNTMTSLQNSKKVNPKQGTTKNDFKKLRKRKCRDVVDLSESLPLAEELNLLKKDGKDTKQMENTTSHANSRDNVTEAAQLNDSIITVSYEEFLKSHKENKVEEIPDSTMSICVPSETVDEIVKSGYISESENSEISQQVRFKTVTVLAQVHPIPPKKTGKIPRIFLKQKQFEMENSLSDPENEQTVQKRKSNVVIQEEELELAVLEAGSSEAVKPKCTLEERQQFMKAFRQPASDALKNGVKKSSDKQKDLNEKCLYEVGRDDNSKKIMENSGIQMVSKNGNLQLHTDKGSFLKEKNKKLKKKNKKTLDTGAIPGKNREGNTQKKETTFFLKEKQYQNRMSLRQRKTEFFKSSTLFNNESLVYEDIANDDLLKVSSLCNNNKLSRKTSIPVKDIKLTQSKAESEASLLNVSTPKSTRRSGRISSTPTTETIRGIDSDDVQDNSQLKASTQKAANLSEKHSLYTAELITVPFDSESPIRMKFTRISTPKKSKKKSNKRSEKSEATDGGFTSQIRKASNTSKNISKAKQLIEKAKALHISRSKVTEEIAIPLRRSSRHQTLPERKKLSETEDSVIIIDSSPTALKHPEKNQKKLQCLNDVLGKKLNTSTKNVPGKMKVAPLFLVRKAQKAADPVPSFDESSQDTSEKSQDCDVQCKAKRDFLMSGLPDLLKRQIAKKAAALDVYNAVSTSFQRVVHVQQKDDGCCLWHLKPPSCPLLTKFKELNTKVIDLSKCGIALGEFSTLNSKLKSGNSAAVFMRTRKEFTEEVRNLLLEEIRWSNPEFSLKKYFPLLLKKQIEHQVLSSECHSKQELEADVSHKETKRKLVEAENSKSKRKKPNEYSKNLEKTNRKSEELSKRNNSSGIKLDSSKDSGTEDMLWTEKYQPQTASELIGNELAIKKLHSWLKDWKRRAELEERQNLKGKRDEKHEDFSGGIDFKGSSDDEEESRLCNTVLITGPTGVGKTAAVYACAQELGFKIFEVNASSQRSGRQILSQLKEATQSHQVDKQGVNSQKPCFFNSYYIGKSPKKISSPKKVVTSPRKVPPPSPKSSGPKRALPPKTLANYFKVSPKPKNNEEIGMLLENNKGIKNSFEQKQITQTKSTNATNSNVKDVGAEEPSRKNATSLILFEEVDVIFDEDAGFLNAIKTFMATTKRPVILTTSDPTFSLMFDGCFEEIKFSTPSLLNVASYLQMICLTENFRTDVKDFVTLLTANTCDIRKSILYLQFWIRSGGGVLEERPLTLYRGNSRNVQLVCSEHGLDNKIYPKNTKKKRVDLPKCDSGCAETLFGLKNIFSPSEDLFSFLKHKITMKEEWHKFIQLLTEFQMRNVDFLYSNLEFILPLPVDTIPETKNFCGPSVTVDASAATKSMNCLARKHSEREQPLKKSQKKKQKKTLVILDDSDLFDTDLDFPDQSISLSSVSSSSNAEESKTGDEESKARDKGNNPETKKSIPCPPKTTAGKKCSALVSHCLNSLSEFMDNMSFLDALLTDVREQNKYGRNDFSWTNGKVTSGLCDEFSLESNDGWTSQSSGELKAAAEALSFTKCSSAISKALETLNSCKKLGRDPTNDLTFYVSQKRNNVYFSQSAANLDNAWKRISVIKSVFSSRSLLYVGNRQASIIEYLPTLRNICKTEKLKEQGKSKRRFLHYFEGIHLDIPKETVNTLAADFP
ELG1 MMS Luc: MMS-stimulated human ELG1 repair inhibition, confirmed; shares compounds with ELG1 repair inh; HEK293T luciferase-tagged ELG1 level, MMS stimulated; Potency, µM (top dose mostly 46.1 µM), inactives show top-dose activity change, negative = inhibition, usual class: inhibitors; 670 tested, 53% active; note: potency is the fitted concentration of half-maximal effect; % is set by controls: 0 for no effect and ±100 for the full control effect; nearly all actives have a fitted effect of over 60% in size
ELG1 5-FU: confirmation of ELG1 repair inhibitors: viability with 5FU. AID 624250. 670 tested, under 10 active. Potency, µM (top dose mostly 46.1 µM), for inactives: at the highest dose activity change, negative = viability loss, usual class: cytotoxic. cell viability with 5-FU, ELG1-dependent repair. shares compounds with ELG1 repair inh;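 note: ELG1-luc HEK293T cells cotreated with 5-fluorouridine at 10 µM final; potency is the fitted concentration of half-maximal effect; viability measured 16 h after compound addition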
ELG1 MMS cell: confirmation of ELG1 repair inhibitors: viability with MMS | shares compounds with ELG1 repair inh | Cell viability with MMS, ELG1-dependent DNA repair | Potency, µM (highest dose often 46.1 µM), for inactives: at the top dose activity change, negative = viability loss, hits mostly cytotoxic | 670 tested, 33% active | AID 624251;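 note: ELG1-luc HEK293T cells co-treated with 10 µM MMS; potency is the fitted concentration of half-maximal effect; viability read 16 h after compound addition; % is set by controls: 0 for no effect and ±100 for the full control effect; nearly all actives have a fitted effect of over 60% in size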
Cell viab unstim: unstimulated viability counter-screen for ELG1 repair hits | shares compounds with ELG1 repair inh | cell viability counter-screen, unstimulated, luminescence | Potency, µM (doses to about 45.9 µM), for the others: at the highest dose activity change, negative = loss of viability, usual class: cytotoxic | 900 tested, 8% active | AID 624252;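 note: potency is the fitted concentration of half-maximal effect; compound exposure lasted 16 hours before reading; % is set by controls: 0 for no effect and ±100 for the full control effect; nearly all actives have a fitted effect of over 55% in size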
FLuc biochem: firefly luciferase inhibition counter-screen | purified firefly luciferase, luminescence counter-screen | shares compounds with ELG1 repair inh | Potency, µM (highest dose often 57.5 µM), for inactives: top-dose activity, negative = inhibition, hits mostly inhibitors | 350 tested, 10% active; note: potency is the fitted concentration of half-maximal effect; % is set by controls: 0 for no effect and ±100 for the full control effect
Active calls of the source: *; ! = not active in a repeat; [ ] = dose if it differs, or a comment. Unless noted, calls come from the whole dose curve; as a rule, active = well fitted curve in the direction sought with a large enough effect; inconclusive = small, poorly fitted or top-dose-only effect, or another doubt; inactive = no such curve, though single readings can be large; an effect the other way counts as inactive or inconclusive.

What do the screens show for `CCCCCCCCCCCC(=O)[O][Sn]([CH2]CCC)([CH2]CCC)[O]C(=O)CCCCCCCCCCC`?
Gal4-VP16 FLuc: -11.2%; RORgamma inh: 9.2%[10 µM]

What do the screens show for `Cc1cc(C)n(C(=O)c2ccc(C)c(S(=O)(=O)N3CCCC3)c2)n1`?
p53 reactivator: -2.6%; Giardia killer: -3.8; Gal4-VP16 FLuc: -7.3%; BRCA1 expr up: -24.5%; ELG1 repair inh: -11.3%; RORgamma inh: -15.8%

Results for O=C(/C=C/c1ccccc1)NC(NC(=S)Nc1cccc(O)c1)C(Cl)(Cl)Cl (stereo not drawn) ?
p53 reactivator: 4.5%; Giardia killer: -19.2; Gal4-VP16 FLuc: inconclusive; BRCA1 expr up: -101.6%; ELG1 repair inh: inconclusive; RORgamma inh: 8.3%

Results for Cc1nn(-c2ccccc2)c(N2CCCC2)c1/C=N/NC(=O)c1cc(-c2cccnc2)nc2ccccc12 ?
p53 reactivator: -15.1%; Giardia killer: -14.8; Gal4-VP16 FLuc: inconclusive; BRCA1 expr up: -92.2%; ELG1 repair inh: 4.61µM*; RORgamma inh: 4.0%; ELG1 Luc conf: 8.88µM*; ELG1 MMS Luc: 28.1µM*; ELG1 5-FU: 6.1%; ELG1 MMS cell: -11.5%; Cell viab unstim: inconclusive

Results for CCOC(=O)C1CCN(c2cc3c(cc2NC(=O)c2ccc(F)cc2)n(C)c(=O)n3C)CC1 ?
p53 reactivator: -1.2%; Giardia killer: 7.5; Gal4-VP16 FLuc: 2.5%; BRCA1 expr up: -13.9%; ELG1 repair inh: 2.31µM*; RORgamma inh: -14.2%; ELG1 FLuc counter: -12.4%; ELG1 Luc conf: 2.5µM*; ELG1 MMS Luc: 14.1µM*; ELG1 5-FU: inconclusive; ELG1 MMS cell: 25µM*; Cell viab unstim: 25µM*!; FLuc biochem: -2.6%

Results for C/C(Cl)=C\Cn1c(NCCc2ccccc2)nc2c1c(=O)n(C)c(=O)n2C ?
p53 reactivator: 6.8%; Giardia killer: -4.6; Gal4-VP16 FLuc: 3.55µM*; BRCA1 expr up: -79.1%; ELG1 repair inh: 5.17µM*; RORgamma inh: 7.08µM*; ELG1 FLuc counter: -9.5%; ELG1 Luc conf: 12.6µM*; ELG1 MMS Luc: 5µM*; ELG1 5-FU: -1.1%; ELG1 MMS cell: inconclusive; Cell viab unstim: inconclusive; FLuc biochem: -0.6%

How did CCOC(=O)CCc1c(C)c2ccc(OCc3ccc([N+](=O)[O-])cc3)cc2oc1=O do in these assays?
p53 reactivator: inconclusive; Giardia killer: 6.4; Gal4-VP16 FLuc: 1.9%; BRCA1 expr up: -31.7%; ELG1 repair inh: 1.1%; RORgamma inh: 14.9%

What do the screens show for `c1nc(CCO[C@H]2CCCCO2)cc2cc3c(cc12)OCO3`?
p53 reactivator: 1.4%; Giardia killer: inconclusive; BRCA1 expr up: inconclusive; ELG1 repair inh: inconclusive; ELG1 FLuc counter: -39.3%; Cell viab unstim: -4.3%; FLuc biochem: 0.651µM*

Results for CCCC(=O)N1CCc2cc(OC)c(OC)cc2C1COc1ccccc1OC (stereo not drawn) ?
p53 reactivator: -5.2%; Giardia killer: 5.2; Gal4-VP16 FLuc: -10.9%; BRCA1 expr up: -11.7%; ELG1 repair inh: -8.1%; RORgamma inh: 35.2%; ELG1 FLuc counter: 10.2%; ELG1 Luc conf: 8.89µM*; ELG1 MMS Luc: inconclusive; ELG1 5-FU: 3.9%; ELG1 MMS cell: inconclusive; Cell viab unstim: -5.3%; FLuc biochem: -5.2%

What do the screens show for `CCn1c(=O)n(CC)c2cc(N3CCCC3)c(NC(=O)c3ccc(F)cc3)cc21`?
p53 reactivator: -4.8%; Giardia killer: 5.8; Gal4-VP16 FLuc: -2.1%; BRCA1 expr up: -0.9%; ELG1 repair inh: inconclusive; RORgamma inh: 0.0%

What do the screens show for `CCc1nnc(NC(=O)C2CCCN(c3nc4ccccc4s3)C2)s1` (stereo not drawn)?
p53 reactivator: -1.1%; Giardia killer: 0.2; Gal4-VP16 FLuc: 10.2%; BRCA1 expr up: 27.2%; ELG1 repair inh: inconclusive; RORgamma inh: 22.5%

Results for CC(C)(C)OC(=O)NCc1ccc(NC(=O)c2nc[nH]c2C(=O)NCCNC(=O)c2[nH]cnc2C(=O)Nc2ccc(CNC(=O)OC(C)(C)C)cc2)cc1 ?
p53 reactivator: 2.1%; Giardia killer: -0.4; BRCA1 expr up: -47.8%; ELG1 repair inh: 1.3µM*; ELG1 Luc conf: 1.12µM*; ELG1 MMS Luc: 3.53µM*; ELG1 5-FU: 8.1%; ELG1 MMS cell: inconclusive; Cell viab unstim: inconclusive

Results for COc1ccc(CC(=O)Nc2cc(S(=O)(=O)N3CCCCC3)ccc2C)cc1OC ?
p53 reactivator: 0.1%; Giardia killer: 4.7; Gal4-VP16 FLuc: inconclusive; BRCA1 expr up: -47.1%; ELG1 repair inh: 2.06µM*; RORgamma inh: inconclusive; ELG1 Luc conf: inconclusive; ELG1 MMS Luc: 1.41µM*; ELG1 5-FU: 3.0%; ELG1 MMS cell: 2.5µM*; Cell viab unstim: inconclusive

Results for O=C(c1ccc(OCC2CCCO2)cc1)N1CCN(c2ccccc2)CC1 (stereo not drawn) ?
p53 reactivator: 3.2%; Giardia killer: 2.4; Gal4-VP16 FLuc: inconclusive; BRCA1 expr up: 0.4%; ELG1 repair inh: 1.8%; RORgamma inh: 12.2%

Compound activity as filed in PubChem.
